From PubChem BioAssay
TrxR1 substrate: substrates of rat thioredoxin reductase 1. purified TrxR1 substrate turnover, NADPH consumption readout. Potency, µM (highest dose often 114 µM). 390,000 tested, 0.01% active; note: nearly all actives have a fitted effect of over 50% in size
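Rat TrxR1, dispensed at 90 nM, was prereduced with 400 uM NADPH (final) for 5 min at ~22 deg C, then incubated with compound 15 min before 400 uM selenite. A first-read NADPH fluorescence drop versus no-compound background flagged substrates.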
USP1 inh: inhibitors of human USP1/UAF1 deubiquitinase | O94782 | recombinant USP1/UAF1, Ub-Rhodamine cleavage fluorescence | Potency, µM (top dose mostly 57.1 µM), actives largely listed as inhibitors | 390,000 tested, 0.23% active; note: nearly all actives have a fitted effect of over 60% in size
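In this screen, compounds sit with the deubiquitinase complex (1nM) for 15 min at room temperature before Ub-Rho is added at 150nM final. Fluorescence rise is then followed for 6 reads every 60 seconds.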
TrxR1 inh: inhibitors of rat thioredoxin reductase 1. O89049. recombinant rTrxR1, NADPH fluorescence consumption, selenite substrate. Potency, µM (series often up to 114 µM), actives largely listed as inhibitors. 390,000 tested, 1% active; note: nearly all actives have a fitted effect of over 65% in size
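Rat TrxR1 (90 nM in the dispensed reagent) was pre-reduced with 400 uM NADPH for 5 min at room temperature, then incubated with compound for 15 min. After 400 uM selenite was added, NADPH fluorescence (Ex 340/Em 450 nm) was followed for 8 min.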
GALK inh: inhibitors of human galactokinase; P51570; Purified GALK, Kinase-Glo residual ATP luminescence; Potency, µM (titrated, usually from 57.5 µM), actives largely listed as inhibitors; 270,000 tested, 0.007% active
Target sequence (P51570 whole entry, looked up): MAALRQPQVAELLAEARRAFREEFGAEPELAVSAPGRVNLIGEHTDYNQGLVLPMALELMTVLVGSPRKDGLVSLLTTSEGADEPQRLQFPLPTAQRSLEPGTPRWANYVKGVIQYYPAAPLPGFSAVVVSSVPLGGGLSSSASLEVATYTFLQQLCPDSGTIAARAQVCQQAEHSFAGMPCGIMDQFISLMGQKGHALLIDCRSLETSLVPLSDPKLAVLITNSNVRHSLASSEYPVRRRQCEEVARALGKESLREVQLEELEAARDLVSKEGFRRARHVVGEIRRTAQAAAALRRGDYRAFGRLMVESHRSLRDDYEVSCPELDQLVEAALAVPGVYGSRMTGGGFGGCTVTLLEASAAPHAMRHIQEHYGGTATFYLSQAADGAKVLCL
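Kinase-Glo Plus luminescence measured ATP left after a 1 h room-temperature reaction. The reaction used 5 nM GALK, 100 uM galactose and 35 uM ATP at pH 8.0 (20 mM HEPES, 5 mM MgCl2, 60 mM NaCl, 1 mM DTT, 0.01% BSA).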
FBPA coupling cs: coupling enzyme interference in Giardia aldolase counter-screen; activity change, negative = inhibition, % at 58.2 µM, hits read low; coupling enzyme system counterscreen, AmpLite Red fluorescence; AID 2472; 290,000 tested, 0.67% active; in the data active = activity change below about -30%
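Fluorescence at 525 nm excitation and 598 nm emission measured inhibition of the coupled detection system without aldolase. Compounds (at 57.5 uM final) were preincubated 10 min at room temperature with coupling enzyme reagent before a 20 min substrate/AmpLite Red step.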
Of the large screens only hits and unclear results are named; the others gave an inactive call; ! = not confirmed by another sample. Only some compounds are listed: those with a hit (about 1.5% of all), similar ones and a draw of the others. Unless noted, calls come from the whole dose curve; as a rule, active = well fitted curve in the direction sought with a large enough effect; inconclusive = small, poorly fitted or top-dose-only effect, or another doubt; inactive = no such curve, though single readings can be large; an effect the other way counts as inactive or inconclusive.

Cn1c(=O)[nH]c(=O)c2c1nc(N/N=C/C(Br)=C/c1ccccc1)n2CCO	TrxR1 inh 3.5µM (no result: GALK inh)
Cc1cccc(N2C(=O)CC(Sc3nnc(C)s3)C2=O)c1 (stereo not given)	TrxR1 inh 20µM
CC1=CC(C)(C)N2C(=O)C(=Nc3ccc(O)cc3)c3cccc1c32	USP1 inh 3.55µM, TrxR1 inh inconclusive, FBPA coupling cs -44.9
O=C(Nc1nc(-c2ccc3c(c2)OCCO3)cs1)C1CC(=O)N(c2ccc3c(c2)OCCO3)C1 (stereo not given)	none (no result: USP1 inh, GALK inh, FBPA coupling cs)
Cc1cc2n(n1)SC(Nc1cc(Cl)ccc1Cl)N2 (stereo not given)	TrxR1 inh 7.1µM
Cc1ccccc1N/C(=N/S(=O)(=O)c1ccccc1)c1ccc(F)cc1	none
Fc1ccccc1NC(=S)Nc1cccc2cnccc12	FBPA coupling cs -32
O=C(O)c1ccc2c(ccc3nn(-c4ccc(/C=C/c5ccc(-n6nc7ccc8cc(C(=O)O)ccc8c7n6)cc5[S+](=O)([O-])[O-])c([S+](=O)([O-])[O-])c4)nc32)c1	TrxR1 inh inconclusive (no result: USP1 inh, GALK inh, FBPA coupling cs)
CC1(C)CC(=O)C2=C(C1)OC1=C(C(=O)CC(C)(C)C1)C2c1ccc(O)cc1O	TrxR1 inh 3.5µM
CC1(OC(=O)C2CCCC2)C(=O)C=C2C=C(c3ccsc3)N(CC3CC3)C=C2C1=O (stereo not given)	USP1 inh inconclusive, FBPA coupling cs -34!
Cc1ccc(CNS(=O)(=O)c2ccc3[nH]c4c(c3c2)CCCC4)cc1	none (no result: GALK inh, FBPA coupling cs)
CC(C)(C)c1nnc(NC(=O)C2CCN(C(=O)c3ccccc3)CC2)s1	none (no result: USP1 inh, GALK inh, FBPA coupling cs)
COc1cccc(C(C2=C(O)CC(C)(C)CC2=O)C2C(=O)CC(C)(C)CC2=O)c1 (stereo not given)	TrxR1 inh 45µM
COC(=O)C(C(C)=O)C1=C/C(=N\S(=O)(=O)c2ccc(C)cc2)c2ccccc2C1=O (stereo not given)	FBPA coupling cs -33.4
Clc1ccc(Nc2nc(NCc3ccco3)nc3nccnc23)cc1	none (no result: USP1 inh, GALK inh, FBPA coupling cs)
CC1(OC(=O)C2CCCC2)C(=O)C=C2C=C(c3ccsc3)N(C3CCCCC3)C=C2C1=O (stereo not given)	USP1 inh inconclusive
Cc1nn(-c2ccccc2)c(Cl)c1CN(C(=O)CCl)c1ccc(Cl)cc1	TrxR1 inh 22.4µM
N#Cc1cc2ccc(N3CCOCC3)cc2cc1C#N	FBPA coupling cs -43
Cc1ccc(S(=O)(=O)c2ccc([N+](=O)[O-])cn2)cc1	TrxR1 inh 0.45µM
CCSC1(SCC)N=C(N)C2(C#N)C(c3ccc(F)cc3)C12C#N (stereo not given)	TrxR1 inh 31.6µM
O=c1ccn(-c2cccc(C(F)(F)F)c2)nc1-c1ccn(-c2ccccc2)n1	FBPA coupling cs -38
COc1cc(/C=C2\C(=O)ON=C2c2ccccc2)cc(Cl)c1O	TrxR1 inh 16µM
CC(=O)N1CCN(c2nc(-c3ccco3)c3c(c2C#N)CC(C)(C)SC3)CC1	TrxR1 inh inconclusive
O=S1(=O)C=C(Sc2nc3ccccc3s2)c2ccccc21	TrxR1 inh 2.5µM
COc1cccc(CNC(=O)CCS(=O)(=O)c2cccc3nonc23)c1	TrxR1 inh 15.8µM
O=C(/C=C/Sc1ccccc1)c1ccc(Cl)cc1	TrxR1 inh 40µM
C=CCN1C=C2C(=O)C(C)(OC(=O)CCC(=O)OC)C(=O)C(Br)=C2C=C1c1ccc(OC)cc1 (stereo not given)	USP1 inh 31.6µM, FBPA coupling cs -41.0!
CC(=O)NCCCC[C@H](NC(=O)OC(C)(C)C)C(=O)Nc1ccc2c(C(F)(F)F)cc(=O)oc2c1	none (no result: TrxR1 substrate, USP1 inh, TrxR1 inh, GALK inh)
Cc1ccc(/C=C2/C(=O)ON=C2c2ccccc2)o1	TrxR1 inh 4µM
COC(=O)/C=C\c1cc(O)ccc1O	none (no result: TrxR1 substrate, USP1 inh, TrxR1 inh, GALK inh)
Cc1cccn2c(=O)c3cc(C#N)c(=NC(=O)c4ccccc4)n(Cc4ccco4)c3nc12	TrxR1 inh 50.1µM (no result: GALK inh, FBPA coupling cs)
COC(=O)NC(c1ccccc1)C(C(=O)OC)C(=O)OC (stereo not given)	FBPA coupling cs -31 (no result: TrxR1 substrate, USP1 inh, TrxR1 inh, GALK inh)
O=C1C2C3C=CC(C4CC34)C2C(=O)N1/N=C/c1ccc([N+](=O)[O-])o1 (stereo not given)	TrxR1 inh 14µM
Cc1c(OC(=O)c2ccc([N+](=O)[O-])cc2)c2c(c[n+]1C)COC(C)(C)OC2	TrxR1 inh 44.7µM
CC(=O)NCCNc1ncncc1-c1ccc(N(C)C)cc1	none (no result: TrxR1 substrate, USP1 inh, TrxR1 inh, GALK inh)
S=C(NCc1ccccc1)Nc1cccc2cnccc12	none
Cc1ccc2nc(Cl)c3nnnn3c2c1	TrxR1 inh 8.91µM
CCOC(=O)C1Nc2ccccc2C2C(O)C(O)CC12 (stereo not given)	USP1 inh inconclusive, TrxR1 inh 18µM (no result: GALK inh, FBPA coupling cs)
COc1cccc(C2=Nn3c(nnc3-c3ccccc3C)SC2)c1	FBPA coupling cs -32 (no result: TrxR1 substrate, USP1 inh, TrxR1 inh, GALK inh)
COc1ccc([C@@H]2CC(=O)c3c(O)cc(O[C@@H]4O[C@H](CO[C@@H]5O[C@@H](C)[C@H](O)[C@@H](O)[C@H]5O)[C@@H](O)[C@H](O)[C@H]4O)cc3O2)cc1	none (no result: TrxR1 substrate, USP1 inh, TrxR1 inh, GALK inh)
CN(C)c1ccc(/C=C/c2ccnc3cc(Cl)ccc23)cc1	none (no result: USP1 inh, GALK inh, FBPA coupling cs)
COc1cc(N(C(C)=O)c2ccc(O)cc2)c2ncccc2c1	none (no result: TrxR1 substrate, TrxR1 inh, GALK inh, FBPA coupling cs)
Cc1nc2ccc(Br)cn2c1C(=O)N/N=C\c1ccc(C(C)C)cc1	none
CCCCCCCCCCOc1cc(OCCCCCCCCCC)cc(N(CC(=O)O)CC(=O)O)c1	none (no result: TrxR1 substrate, USP1 inh, TrxR1 inh, GALK inh)
COc1cc(N(C(C)=O)c2ccc(O)c(C(=O)O)c2)c2ncccc2c1	USP1 inh 31.6µM (no result: TrxR1 substrate, TrxR1 inh, GALK inh, FBPA coupling cs)
COc1ccccc1N(C)C	none (no result: USP1 inh, GALK inh, FBPA coupling cs)
Cc1ccc(S(=O)(=O)NCC2(c3ccccc3)CCN(C)CC2)cc1	none
CCOC(=O)CN1C(=O)N[C@@H](c2cccc(C(F)(F)F)c2)[C@H](C(=O)OC)[C@H]1C	none (no result: TrxR1 substrate, USP1 inh, TrxR1 inh, GALK inh)
COc1cc(N=C2C(=O)N3c4c(cccc42)C(C)=CC3(C)C)cc(OC)c1	none
CC1(C)Cc2c(C#N)c(N3CCN(C(=O)c4ccco4)CC3)nc(-c3ccco3)c2CS1	USP1 inh inconclusive, TrxR1 inh 7.1µM
CC(C)NC(=O)CCS(=O)(=O)c1cccc2nonc12	none
O=S(=O)(O)c1ccc2c(c1)-c1nc-2nc2[nH]c(nc3nc(nc4[nH]c(n1)c1ccc(S(=O)(=O)O)cc41)-c1ccc(S(=O)(=O)O)cc1-3)c1ccc(S(=O)(=O)O)cc21	none (no result: TrxR1 substrate, USP1 inh, TrxR1 inh, GALK inh)
CC1CCN(C(=O)CSc2nc3ncccc3[nH]2)CC1	none (no result: FBPA coupling cs)
O=C1CCCC2=C1C(c1ccc(O)c(O)c1)c1c(ccc3ncccc13)N2 (stereo not given)	FBPA coupling cs -72.3
Cc1ccc(C2=NOC(=O)/C2=C\c2ccccc2)cc1	TrxR1 inh 4µM (no result: GALK inh, FBPA coupling cs)
CCCc1nc2c(sc3nc4c(cc32)COC(C)(C)C4)c(=O)n1Cc1ccco1	TrxR1 inh 11.2µM
Cc1ccc(N2C(=O)CC(Sc3cccs3)C2=O)cc1 (stereo not given)	TrxR1 inh 79.4µM (no result: GALK inh)
O=C1C(=O)N2C(=C1C(=O)N1CCCCCC1)c1ccccc1CC21CCCC1	none
CC(C)(C)Nc1nc(C#N)nc(Nc2ccccc2)n1	none (no result: TrxR1 substrate, USP1 inh, TrxR1 inh, GALK inh)
c1ccc(-c2onc(-c3ccco3)c2-c2ccc3c(c2)OCO3)cc1	USP1 inh inconclusive, TrxR1 inh 50µM (no result: GALK inh)
COc1ccccc1N1CCN(C(=O)Cc2cccs2)CC1	TrxR1 inh inconclusive, FBPA coupling cs -32.2
COc1ccccc1OCCn1c(CCNC(=O)C2CCCCC2)nc2ccccc21	none (no result: USP1 inh, GALK inh, FBPA coupling cs)
COC(=O)CSc1[nH]c2ccc(Br)cc2c1[N+](=O)[O-]	TrxR1 inh 11.2µM
O=C(NC(=S)Nc1ccc(N2CCOCC2)cc1)c1ccccc1	TrxR1 inh inconclusive
